Measured values from PubChem BioAssay AID1159580 (chemical genetic matrix, 2015).
Among all 5,500 compounds or so, about 2,000 (36%) were called active. About 18% were inconclusive and are not listed. No stated cut-off is given here; in the data, active means normalized growth mostly below about 0.91 (no sharp cut-off); inconclusive means no clear call, values can overlap the other calls; inactive means mostly above about 0.92. This is one part of the list.

Test: chemical genetic growth profiling, strain panel (AID 1159580);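 further: tested at 20 µM; growth read once vehicle control cultures reached saturation at 30 °C; 1 = growth at the plate median or of vehicle wells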
Details: growth OD

Measured: normalized growth

COP(=O)(OC)OC=C(Cl)Cl
inactive: S. cerevisiae deletion strains, locus YJR075W, strain HOC1, stronger effect = lower value 0.962 | S. cerevisiae deletion strains, locus YKL009W, strain mrt4, stronger effect = lower value 0.951 | S. cerevisiae deletion strains, locus YKL068W, stronger effect = lower value 0.986 | S. cerevisiae deletion strains, locus YKL085W, strain MDH1 (second series), stronger effect = lower value 0.981 | S. cerevisiae deletion strains, locus YKL085W, strain MDH1, stronger effect = lower value 0.981 | S. cerevisiae deletion strains, locus YKL160W, strain elf1, stronger effect = lower value 0.999 | S. cerevisiae deletion strains, locus YKL190W, strain CNB1, stronger effect = lower value 0.994 | S. cerevisiae deletion strains, locus YKR001C, strain vps1, stronger effect = lower value 0.992 | S. cerevisiae deletion strains, locus YKR026C, strain gcn3, stronger effect = lower value 1.01 | S. cerevisiae deletion strains, locus YKR091W, strain srl3, stronger effect = lower value 0.997 | S. cerevisiae deletion strains, locus YLL001W, strain dnm1, stronger effect = lower value 1.01 | S. cerevisiae deletion strains, locus YLL026W, stronger effect = lower value 0.997 | S. cerevisiae deletion strains, locus YLL041C, strain sdh2, stronger effect = lower value 1 | S. cerevisiae deletion strains, locus YLR027C, strain aat2, stronger effect = lower value 1 | S. cerevisiae deletion strains, locus YLR039C, strain RIC1, stronger effect = lower value 0.979 | S. cerevisiae deletion strains, locus YLR058C, strain SHM2, stronger effect = lower value 0.983 | S. cerevisiae deletion strains, locus YLR102C, strain apc9, stronger effect = lower value 0.977 | S. cerevisiae deletion strains, locus YLR113W, strain HOG1, stronger effect = lower value 1.02 | S. cerevisiae deletion strains, locus YLR221C, strain rsa3, stronger effect = lower value 0.999 | S. cerevisiae deletion strains, locus YLR258W, strain gsy2, stronger effect = lower value 0.999 | S. cerevisiae deletion strains, locus YLR262C, strain YPT6 (second series), stronger effect = lower value 1.01 | S. cerevisiae deletion strains, locus YLR262C, strain YPT6, stronger effect = lower value 0.97 | S. cerevisiae deletion strains, locus YLR268W, strain sec22, stronger effect = lower value 0.996 | S. cerevisiae deletion strains, locus YLR320W, strain mms22, stronger effect = lower value 1.01 | S. cerevisiae deletion strains, locus YLR330W, strain CHS5, stronger effect = lower value 0.996 | S. cerevisiae deletion strains, locus YLR342W, strain FKS1 (second series), stronger effect = lower value 0.971 | S. cerevisiae deletion strains, locus YLR342W, strain FKS1, stronger effect = lower value 0.983 | S. cerevisiae deletion strains, locus YLR357W, strain rsc2, stronger effect = lower value 1.07 | S. cerevisiae deletion strains, locus YLR370C, strain arc18, stronger effect = lower value 0.999 | S. cerevisiae deletion strains, locus YLR371W, strain rom2, stronger effect = lower value 0.989 | S. cerevisiae deletion strains, locus YLR384C, strain iki3, stronger effect = lower value 0.998 | S. cerevisiae deletion strains, locus YLR418C, strain cdc73, stronger effect = lower value 1.01 | S. cerevisiae deletion strains, locus YML016C, strain PPZ1, stronger effect = lower value 0.986 | S. cerevisiae deletion strains, locus YML032C, strain rad52, stronger effect = lower value 0.978 | S. cerevisiae deletion strains, locus YML120C, strain ndi1, stronger effect = lower value 0.981 | S. cerevisiae deletion strains, locus YML124C, strain tub3, stronger effect = lower value 0.992 | S. cerevisiae deletion strains, locus YMR058W, strain fet3, stronger effect = lower value 0.994 | S. cerevisiae deletion strains, locus YMR078C, strain ctf18, stronger effect = lower value 0.992 | S. cerevisiae deletion strains, locus YMR125W, strain sto1, stronger effect = lower value 0.982 | S. cerevisiae deletion strains, locus YMR129W, stronger effect = lower value 0.992 | S. cerevisiae deletion strains, locus YMR205C, strain PFK2, stronger effect = lower value 0.991 | S. cerevisiae deletion strains, locus YMR223W, strain ubp8, stronger effect = lower value 0.985 | S. cerevisiae deletion strains, locus YMR231W, strain pep5, stronger effect = lower value 1.01 | S. cerevisiae deletion strains, locus YMR263W, strain SAP30, stronger effect = lower value 0.976 | S. cerevisiae deletion strains, locus YMR307W, strain GAS1, stronger effect = lower value 1.1 | S. cerevisiae deletion strains, locus YNL067W, strain RPL9B, stronger effect = lower value 0.963 | S. cerevisiae deletion strains, locus YNL071W, strain lat1, stronger effect = lower value 1.01 | S. cerevisiae deletion strains, locus YNL128W, strain TEP1, stronger effect = lower value 0.956 | S. cerevisiae deletion strains, locus YNL153C, strain GIM3, stronger effect = lower value 0.986 | S. cerevisiae deletion strains, locus YNL183C, strain NPR1, stronger effect = lower value 0.998 | S. cerevisiae deletion strains, locus YNL209W, strain ssb2, stronger effect = lower value 0.998 | S. cerevisiae deletion strains, locus YNL233W, strain BNI4, stronger effect = lower value 0.977 | S. cerevisiae deletion strains, locus YNL248C, strain rpa49, stronger effect = lower value 0.994 | S. cerevisiae deletion strains, locus YNL250W, strain rad50, stronger effect = lower value 0.988 | S. cerevisiae deletion strains, locus YNL271C, strain bni1, stronger effect = lower value 0.98 | S. cerevisiae deletion strains, locus YNL298W, strain CLA4, stronger effect = lower value 1 | S. cerevisiae deletion strains, locus YNL307C, strain MCK1, stronger effect = lower value 1 | S. cerevisiae deletion strains, locus YNL322C, strain KRE1 (second series), stronger effect = lower value 1.02 | S. cerevisiae deletion strains, locus YNL322C, strain KRE1, stronger effect = lower value 0.985 | S. cerevisiae deletion strains, locus YNR049C, strain mso1, stronger effect = lower value 0.982 | S. cerevisiae deletion strains, locus YNR052C, strain pop2, stronger effect = lower value 0.991 | S. cerevisiae deletion strains, locus YOL006C, strain TOP1, stronger effect = lower value 1.01 | S. cerevisiae deletion strains, locus YOL012C, strain htz1 1.06 | S. cerevisiae deletion strains, locus YOL147C, strain pex11, stronger effect = lower value 1 | S. cerevisiae deletion strains, locus YOR001W, strain rrp6, stronger effect = lower value 0.996 | S. cerevisiae deletion strains, locus YOR061W, strain CKA2, stronger effect = lower value 0.96 | S. cerevisiae deletion strains, locus YOR069W, strain VPS5, stronger effect = lower value 0.98 | S. cerevisiae deletion strains, locus YOR070C, strain gyp1, stronger effect = lower value 0.99 | S. cerevisiae deletion strains, locus YOR080W, strain dia2, stronger effect = lower value 0.987 | S. cerevisiae deletion strains, locus YOR083W, strain WHI5, stronger effect = lower value 0.987 | S. cerevisiae deletion strains, locus YOR106W, strain vam3, stronger effect = lower value 0.983 | S. cerevisiae deletion strains, locus YOR136W, strain idh2, stronger effect = lower value 0.986 | S. cerevisiae deletion strains, locus YOR144C, strain elg1, stronger effect = lower value 0.984 | S. cerevisiae deletion strains, locus YOR184W, strain ser1, stronger effect = lower value 0.998 | S. cerevisiae deletion strains, locus YOR231W, strain MKK1, stronger effect = lower value 1.05 | S. cerevisiae deletion strains, locus YOR265W, strain rbl2, stronger effect = lower value 0.988 | S. cerevisiae deletion strains, locus YOR270C, strain vph1, stronger effect = lower value 0.976 | S. cerevisiae deletion strains, locus YOR290C, strain snf2, stronger effect = lower value 0.997 | S. cerevisiae deletion strains, locus YOR316C, strain cot1, stronger effect = lower value 0.971 | S. cerevisiae deletion strains, locus YPL051W, strain arl3, stronger effect = lower value 0.998 | S. cerevisiae deletion strains, locus YPL055C, strain LGE1, stronger effect = lower value 0.998 | S. cerevisiae deletion strains, locus YPL078C, strain atp4, stronger effect = lower value 0.99 | S. cerevisiae deletion strains, locus YPL106C, strain sse1, stronger effect = lower value 0.992 | S. cerevisiae deletion strains, locus YPL240C, strain hsp82, stronger effect = lower value 1 | S. cerevisiae deletion strains, locus YPL241C, strain CIN2, stronger effect = lower value 0.98 | S. cerevisiae deletion strains, locus YPL256C, strain CLN2, stronger effect = lower value 1.05 | S. cerevisiae deletion strains, locus YPR119W, strain clb2, stronger effect = lower value 0.997 | S. cerevisiae deletion strains, locus YPR141C, strain kar3, stronger effect = lower value 0.972 | S. cerevisiae deletion strains, locus YPR163C, strain tif3, stronger effect = lower value 0.995 | S. cerevisiae deletion strains, locus YPR167C, strain met16, stronger effect = lower value 0.976 | S. cerevisiae deletion strains, strain wtn01, stronger effect = lower value 0.995 | S. cerevisiae strains, strain wild type, stronger effect = lower value 0.997
